According to PMC5540273 (PLoS ONE, 2017):
“And” between values parts separate entries of the source, which are not always exact repeats. Identical values can stand only once. Like-named read-outs stand apart in the source and are kept apart here.

Key:
RIPK5 = conditions: concentration: 1 μM, replicates: in singlicate, n = 1
ROCK1 = conditions: concentration: 1 μM, replicates: in singlicate, n = 1
ROCK2 = conditions: concentration: 1 μM, replicates: in singlicate, n = 1
ROS1 = conditions: concentration: 1 μM, replicates: in singlicate; n = 1
[1] = system: RPS6KA4(Kin.Dom.1-N-terminal); conditions: concentration: 1 μM, replicates: in singlicate, n = 1
[2] = system: RPS6KA4(Kin.Dom.2-C-terminal); conditions: concentration: 1 μM, replicates: in singlicate, n = 1
[3] = system: RPS6KA5(Kin.Dom.1-N-terminal); conditions: concentration: 1 μM, replicates: in singlicate, n = 1
[4] = system: RPS6KA5(Kin.Dom.2-C-terminal); conditions: concentration: 1 μM, replicates: in singlicate, n = 1
[5] = system: T1, RSK1(Kin.Dom.1-N-terminal); conditions: concentration: 1 μM, replicates: in singlicate; n = 1
T1 construct: gene RPS6KA1

[6] = system: T2, RSK1(Kin.Dom.2-C-terminal); conditions: concentration: 1 μM, replicates: in singlicate, n = 1
T2 construct: gene RPS6KA1
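Further: KINOMEscan kinase panel screen.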

| SMILES | %Inh (RIPK5) | %Inh (ROCK1) | %Inh (ROCK2) | %Inh (ROS1) | %Inh [1] | %Inh [2] | %Inh [3] | %Inh [4] | %Inh [5] | %Inh [6] | %Inh (RIPK5; 1 µM) | %Inh (ROCK1; 1 µM) | %Inh (ROCK2; 1 µM) | %Inh ([1]; 1 µM) | %Inh ([2]; 1 µM) | %Inh ([3]; 1 µM) | %Inh ([4]; 1 µM) | %Inh ([6]; 1 µM) |
| --- | --- | --- | --- | --- | --- | --- | --- | --- | --- | --- | --- | --- | --- | --- | --- | --- | --- | --- |
| C[C@@H](Oc1cc(-n2cnc3ccc(NC(=O)NC(C)(C)C)cc32)sc1C(N)=O)c1ccccc1Cl [GSK346294] | 10% | 4% | 17% | 33% | 11% | 0% | 13% | 14% | 0% | 15% |  |  |  |  |  |  |  |  |
| CCc1nc(-c2cccc(C)c2)c(-c2ccnc(NCc3ccccc3)c2)s1 | 14% | 0% | 0% | 0% | 0% | 1% | 1% | 4% | 0% | 57% |  |  |  |  |  |  |  |  |
| O=C1NC(=O)C(N2CCc3ccccc32)=C1c1cccc(Cl)c1 [SB-408010] | 9% | 0% | 0% | 0% | 4% | 0% | 9% | 0% | 0% | 11% |  |  |  |  |  |  |  |  |
| N#Cc1ccc(-c2cc(-c3c[nH]nc3-c3ccccn3)ccn2)cc1 [GW693028] | 0% | 28% | 3% | 0% | 5% | 0% | 19% | 10% | 13% | 0% |  |  |  |  |  |  |  |  |
| Cl.Nc1ncnc2occ(-c3ccc(NC(=O)Nc4cc(C(F)(F)F)ccc4F)cc3)c12 [SB-707548] | 28% | 38% | 74% | 50% | 48% | 0% | 63% | 16% | 18% | 30% |  |  |  |  |  |  |  |  |
| O=C(NCCCN1CCOCC1)c1cccc(Nc2nccc(Nc3ccc(Oc4ccccc4)cc3)n2)c1 [GW663929] | 7% | 0% | 27% | 25% | 0% | 0% | 0% | 32% | 18% | 20% |  |  |  |  |  |  |  |  |
| COc1ccc(Nc2nccc(N3CCC(NC(=O)Nc4cccc(C(C)=O)c4)C3)n2)cc1 (stereo not drawn) [GSK1379731] | 0% | 25% | 0% | 4% | 2% | 0% | 0% | 0% | 0% | 0% |  |  |  |  |  |  |  |  |
| Cl.Cl.Cl.Fc1ccc(-c2ncn(C3CCNCC3)c2-c2ccnc(Nc3ccccc3)n2)cc1 [SB-238039] |  |  |  | 0% |  |  |  |  | 0% |  | 82% and 61% | 27% and 0% | 32% and 9% | 16% and 4% | 0% and 4% | 36% and 11% | 23% and 0% | 64% and 35% |
| Cc1c2ccc(N(C)c3ccnc(Nc4cccc(S(N)(=O)=O)c4)n3)cc2nn1Cc1ccccc1.Cl.Cl [GW787226] | 28% | 48% | 0% | 62% | 18% | 0% | 0% | 0% | 0% | 19% |  |  |  |  |  |  |  |  |
| CCc1ccnc(/C=C/c2n[nH]c3cc(Sc4ccccc4C(=O)NC)ccc23)c1 | 0% | 0% | 0% | 19% | 0% | 0% | 0% | 0% | 0% | 3% |  |  |  |  |  |  |  |  |
| COc1cc2c(cc1OC[C@@H](O)CO)ncc1c3ccc(C#N)cc3[nH]c21 | 7% | 91.1% | 96.9% | 0% | 0% | 9% | 0% | 26% | 33% | 17% |  |  |  |  |  |  |  |  |
| Nc1nccc(-c2c(-c3ccc(F)cc3)ncn2C2CCN(CC(F)(F)F)CC2)n1 [SB-236560] | 13% | 38% | 49% | 14% | 0% | 0% | 0% | 0% | 0% | 27% |  |  |  |  |  |  |  |  |
| COc1ccc(S(=O)(=O)NC2CCN(c3cc(C)nc(Nc4cccc(C#N)c4)n3)CC2)cc1.O=C(O)C(F)(F)F [GSK1653539] | 0% | 0% | 0% | 16% | 0% | 0% | 2% | 23% | 8% | 0% |  |  |  |  |  |  |  |  |
| CN(C(=O)c1ccc(-c2cc(-c3c[nH]nc3-c3ccccn3)ccn2)cc1)C1CCOCC1 [GW810083] | 0% | 31% | 20% | 0% | 0% | 0% | 0% | 0% | 0% | 0% |  |  |  |  |  |  |  |  |
| NS(=O)(=O)c1cccc(-c2ccc3ncc(N4CCOCC4)nc3c2)c1 [GSK1535721] | 8% | 0% | 0% | 2% | 4% | 0% | 8% | 13% | 0% | 6% |  |  |  |  |  |  |  |  |
